# From PubChem BioAssay AID1159580 (chemical genetic matrix, 2015)
# Hit rate of the full screen: of about 5,500 compounds, about 2,000 (36%) were called active. Roughly 18% stayed inconclusive and do not appear here. The list shows a part of the results. A number with no mark means an inactive call. Cut-off read from the data, not from the text of the source: active = normalized growth mostly below about 0.91 (no sharp cut-off); inconclusive = no clear call, values can overlap the other calls; inactive = mostly above about 0.92.
# Test: chemical genetic growth profiling, strain panel (AID 1159580);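 note: tested at 20 µM; growth read once vehicle control cultures reached saturation at 30 °C; 1 = growth at the plate median or of vehicle wells; lower values mean less growth of the strain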
# Details: S. cerevisiae deletion strains, growth OD
# [1] = locus YJR075W, strain HOC1, hits give low values
# [2] = locus YMR263W, strain SAP30, hits give low values
# [3] = locus YNL153C, strain GIM3, hits give low values
# [4] = locus YNL322C, strain KRE1, hits give low values
# [5] = locus YPL241C, strain CIN2, hits give low values
# [6] = locus YHR030C, strain SLT2, hits give low values
structure (smiles),measurement,setting,value
C[C@@H]1O[C@H](C[N+](C)(C)C)CS1,normalized growth,"locus YAL040C, strain CLN3, hits give low values",1.02
same,normalized growth,"locus YCL061C, strain MRC1 (second series), hits give low values",1.01
same,normalized growth,"locus YDR363W, strain ESC2, hits give low values",1.03
same,normalized growth,"locus YER002W, strain NOP16, hits give low values",0.997
same,normalized growth,[1],1.02
same,normalized growth,[2],1.01
same,normalized growth,[3],1.01
same,normalized growth,"locus YNL175C, strain NOP13, hits give low values",1.01
same,normalized growth,"locus YNL197C, strain WHI3, hits give low values",1.01
same,normalized growth,"locus YNL224C, strain SQS1, hits give low values",0.993
same,normalized growth,[4],1.02
same,normalized growth,"locus YOR083W, strain WHI5 (second series), hits give low values",1.05
same,normalized growth,[5],1.01
CC(C)(CO)[C@@H](O)C(=O)NCCCO,normalized growth,[6],1.09
same,normalized growth,"locus YHR079C, strain IRE1, hits give low values",0.97
same,normalized growth,"locus YJL095W, strain BCK1, hits give low values",1.01
same,normalized growth,"locus YJR066W, strain TOR1, hits give low values",0.936
same,normalized growth,"locus YLR113W, strain HOG1, hits give low values",0.968
same,normalized growth,"locus YNL183C, strain NPR1, hits give low values",0.932
same,normalized growth,"locus YOR231W, strain MKK1, hits give low values",0.998
same,normalized growth,"locus YPL256C, strain CLN2, hits give low values",0.988
c1ccc(-c2cc3c(ccc4nonc43)nn2)cc1,normalized growth,"locus YBR229C, strain ROT2, hits give low values",0.957
same,normalized growth,"locus YDL101C, strain DUN1, hits give low values",0.933
same,normalized growth,"locus YDL134C, strain PPH21, hits give low values",0.991
same,normalized growth,"locus YDR150W, strain NUM1, hits give low values",0.922
same,normalized growth,"locus YEL061C, strain CIN8, hits give low values",0.947
same,normalized growth,"locus YGR078C, strain PAC10, hits give low values",0.973
same,normalized growth,[6],0.604 (active)
same,normalized growth,"locus YHR087W, strain rtc3, hits give low values",0.971
same,normalized growth,"locus YJR043C, strain POL32, hits give low values",0.76 (active)
same,normalized growth,[1],0.97
same,normalized growth,"locus YLR039C, strain RIC1, hits give low values",0.96
same,normalized growth,"locus YLR058C, strain SHM2 (second series), hits give low values",0.977
same,normalized growth,"locus YLR085C, strain ARP6, hits give low values",0.878
same,normalized growth,"locus YLR262C, strain YPT6, hits give low values",0.988
same,normalized growth,"locus YML094W, strain GIM5, hits give low values",0.935
same,normalized growth,"locus YMR219W, strain ESC1, hits give low values",0.981
same,normalized growth,[2],0.923
same,normalized growth,[3],0.955
same,normalized growth,"locus YNL298W, strain CLA4 (second series), hits give low values",0.945
same,normalized growth,[4],0.988
same,normalized growth,"locus YNR030W, strain Alg12, hits give low values",0.905
same,normalized growth,"locus YOL006C, strain TOP1, hits give low values",0.734
same,normalized growth,"locus YPL055C, strain LGE1, hits give low values",0.82 (active)
same,normalized growth,[5],0.89
same,normalized growth,"locus YPR135W, strain CTF4, hits give low values",0.764
